Article PMC13494018
Unmarked numbers belong to inactive results. The rule behind the calls is not given here.

B1: design_615_ab801fab-270b-4f6a-b2b5-83c165df418c_662_dldesign_0_cycle1_af2pred (protein)
chain: AAAQAKALAAEAKAYIAKAKEAAAAGNLGEAAQLASKALLKAAQAANLDPAFAPVLDEAQATVEAIAAAQAAAA
B2: design_614_ef6b398b-10cb-4a07-8087-96dafb4f9c83_2152_dldesign_0_cycle1_af2pred (protein)
chain: GAAEEERRRHQEAVERAEAAVKELEALAKQLAADPHGAVFAQAMVDQARRALEEAKTGDLETAEEALRVITSNLEMAKAIL
B3: design_615_ab801fab-270b-4f6a-b2b5-83c165df418c_67_dldesign_0_cycle1_af2pred (protein)
chain: AVKEEAQKVLAESLEYMEKYKDDKEVVAEFNKAANYASKAITGPEETGKEYLAKAKEYLEKGKALAKEKEA
B4: design_615_ab801fab-270b-4f6a-b2b5-83c165df418c_153_dldesign_0_cycle1_af2pred (protein)
chain: SAAGEIGAKAIEAMKKAYEYAKLYESGEDEKAKEKAKEAAEKLKELAKEAAKAGAAGARLAKVAKASAENALKIAKE
B5: design_615_ab801fab-270b-4f6a-b2b5-83c165df418c_0_dldesign_0_cycle1_af2pred (protein)
chain: AAAERLAQRLEAARLIAEAAGVPEEVARRVAELVADPATFPEAVALAKAVGGGAMLILAAARSGSLENARKMAEAAA
B6: design_615_ab801fab-270b-4f6a-b2b5-83c165df418c_110_dldesign_0_cycle1_af2pred (protein)
chain: SAELAKLNGEALELAKLGAEEGAEYAEKAMELVIEAARLAGDEEGAKYAEEMREEALKAAKESPKEAAQIVMTALSRVFSRIAA
B7: design_614_ef6b398b-10cb-4a07-8087-96dafb4f9c83_2192_dldesign_0_cycle1_af2pred (protein)
chain: AAAALQAATIALGSLRALAESARRSNAESAKKLAELAEDLAADAKANAAKAAADPAYAAQAKAVAEEAKRALEETKRIAEEKAEA
B8: design_615_ab801fab-270b-4f6a-b2b5-83c165df418c_234_dldesign_0_cycle1_af2pred (protein)
chain: LEESARKAAELALDLAKYAAANPATAPQALASIAGLARNAIEAGAEAAKLMAEALKKGAEYVAKNGTAAQAEQVKAIRERAERGAREA
B9: design_615_ab801fab-270b-4f6a-b2b5-83c165df418c_137_dldesign_0_cycle1_af2pred (protein)
chain: MEKEKELLKKAKELYEAAKTMAEVAKNAVALGHRSGALAAIKGIEQAAKAIEELAKEAKDEEVKKKIKELAKEAKKLAEEMKKLAEKA
B10: design_615_ab801fab-270b-4f6a-b2b5-83c165df418c_650_dldesign_0_cycle1_af2pred (protein)
chain: SSEREVLEAEGREWGRLIAAADAVSPALAAEVARALAEKAVADPGFLYALNVAVATVAREGSPAAAAVARAALAEASKAVIAKL
B11: design_615_ab801fab-270b-4f6a-b2b5-83c165df418c_622_dldesign_0_cycle1_af2pred (protein)
chain: VTPEEAHQALASTVMRLAQQLGLSGGAISTGLRLASEAARAFAEDPEKMRKVVEEGAKKIEALEGEKGKVVGEELRRKAEEIVA
B12: design_615_ab801fab-270b-4f6a-b2b5-83c165df418c_251_dldesign_0_cycle1_af2pred (protein)
chain: AAAAAEAAAVQARGGALLDELKERTSELSPEAVSRASLLLTRGLTYASQPATLAEGRRYVDEAEAIIRSA
B13: design_614_ef6b398b-10cb-4a07-8087-96dafb4f9c83_2138_dldesign_0_cycle1_af2pred (protein)
chain: SEALRAEAARLANAALALLSRASVAFGNALSPTLATAVDAFLAADREGDAETRLAVARAALAAAEAAVAAAAAAA
B14: design_615_ab801fab-270b-4f6a-b2b5-83c165df418c_246_dldesign_0_cycle1_af2pred (protein)
chain: AEREEAALAEAEKALAEAKKLVEAALADPATAATTVGEATALLTAAIERASREVSPERALEVAQEAARIQADGIKALA
B15: design_615_ab801fab-270b-4f6a-b2b5-83c165df418c_209_dldesign_0_cycle1_af2pred (protein)
chain: SAQAQEAATRAAEALARHLARQVAEHGVSDADFEGNVDILVALGRQSAAAGEAAAAVLEEAKAADPERFGAAAERLKAAAAEAK
B16: design_615_ab801fab-270b-4f6a-b2b5-83c165df418c_555_dldesign_0_cycle1_af2pred (protein)
chain: AAAALAAAAAAARAAATAALAETLELAEEAQRLGDSETSLALSRQANRIAGLYIAGVRDPRLAPEAGKRAEELRREAERLYKEAL
B17: design_615_ab801fab-270b-4f6a-b2b5-83c165df418c_149_dldesign_0_cycle1_af2pred (protein)
chain: AAAALEAIRDEGAATLTALAGPQLGALFRVAVQAAISGKLELAEQLLDAVVAEAAAINPAAAEKAKELKALALAIARA
B18: design_615_ab801fab-270b-4f6a-b2b5-83c165df418c_597_dldesign_0_cycle1_af2pred (protein)
chain: AAAAEAITKATLAAIEKTAEKIVEAAEKATPEEAKKLAESVKKLAETGVGIATAASPELGKEAKEKAEKLKEKAKEAVKKVKE
B19: design_615_ab801fab-270b-4f6a-b2b5-83c165df418c_121_dldesign_0_cycle1_af2pred (protein)
chain: GKDEELAKEAKKIAEAAEGVAASALALAAQPGLLAAAAAFARKAAEELERLGKENSKELEKVAKKEAKRAKEAAERVEAALKAATA

Target: CD276, Q5ZPR3
Sequence (Q5ZPR3 whole entry): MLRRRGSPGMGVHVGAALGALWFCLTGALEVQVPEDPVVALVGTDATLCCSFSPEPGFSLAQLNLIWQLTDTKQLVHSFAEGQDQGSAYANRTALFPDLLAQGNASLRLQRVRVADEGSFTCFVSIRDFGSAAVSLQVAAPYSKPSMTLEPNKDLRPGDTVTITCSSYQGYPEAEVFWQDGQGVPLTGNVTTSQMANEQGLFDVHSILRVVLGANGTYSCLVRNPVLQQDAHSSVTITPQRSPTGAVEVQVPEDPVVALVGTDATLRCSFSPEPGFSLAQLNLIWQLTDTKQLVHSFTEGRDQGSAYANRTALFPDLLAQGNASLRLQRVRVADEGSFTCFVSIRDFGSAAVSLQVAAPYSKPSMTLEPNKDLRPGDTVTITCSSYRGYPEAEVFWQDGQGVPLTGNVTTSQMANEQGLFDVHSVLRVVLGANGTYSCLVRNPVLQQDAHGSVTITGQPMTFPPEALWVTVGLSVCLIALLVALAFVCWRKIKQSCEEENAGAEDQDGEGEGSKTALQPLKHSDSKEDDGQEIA

| Binder | binding in a display sort |
| --- | --- |
| B1 | not found |
| B2 | not found |
| B3 | not found |
| B4 | not found |
| B5 | not found |
| B6 | not found |
| B7 | not found |
| B8 | not found |
| B9 | not found |
| B10 | not found |
| B11 | not found |
| B12 | not found |
| B13 | not found |
| B14 | not found |
| B15 | not found |
| B16 | not found |
| B17 | not found |
| B18 | not found |
| B19 | not found |
